The list is not random: actives were taken first. Their share in the collection is about 4.6%.
D1 antagonist = human D1 dopamine receptor antagonism | P21728 | HEK293 TREx D1 cells, calcium flux, dopamine EC80; stronger effect = lower value | activity change, negative = inhibition, % at 10 µM | 3.2% of 360,000 active | AID 504652; in the data active means activity change below about -30%; further: on the % scale 0 is the no-effect control and ±100 the full control effect
Target sequence (P21728 whole entry, looked up): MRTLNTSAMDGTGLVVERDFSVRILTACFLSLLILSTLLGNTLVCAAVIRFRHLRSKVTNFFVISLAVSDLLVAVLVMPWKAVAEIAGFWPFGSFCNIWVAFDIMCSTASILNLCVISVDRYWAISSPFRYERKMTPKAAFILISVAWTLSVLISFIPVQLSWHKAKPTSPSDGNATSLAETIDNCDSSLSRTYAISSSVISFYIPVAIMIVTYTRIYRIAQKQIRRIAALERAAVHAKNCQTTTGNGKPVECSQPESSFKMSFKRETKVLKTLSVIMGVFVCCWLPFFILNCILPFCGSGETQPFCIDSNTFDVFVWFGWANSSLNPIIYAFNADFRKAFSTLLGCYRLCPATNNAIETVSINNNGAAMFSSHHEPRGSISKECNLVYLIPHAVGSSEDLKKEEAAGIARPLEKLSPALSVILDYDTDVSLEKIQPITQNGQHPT
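Inducible Hek293 Trex D1 cells (tetracycline, overnight, 30 C). Calcium dye 30–90 min RT. Antagonist mode: EC80 dopamine added after 180 s compound read.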
TRHR ag = activates the human TRH receptor. P34981. TRHR cells, calcium flux fluo-8, FDSS agonist mode. activation, % at 2 µM. 0.18% of 360,000 active. AID 493084; further: 0% is about no effect
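TRHR-expressing cells, plated overnight in medium with 10% serum, were loaded with fluo-8 calcium dye at room temperature. After a 10 s baseline, library compound was pin-added and calcium release was recorded kinetically (ex 480/em 530) as agonist response.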
D1 PAM = human D1 dopamine receptor positive modulation; potentiation, % at 10 µM; P21728; AID 504651; HEK293 TREx D1 cells, calcium flux, dopamine EC20 potentiation; 0.036% of 360,000 active; in the data active means potentiation above about 30%; further: 0% is about no effect
D1 agonist = human D1 receptor agonism; P21728; HEK293 T-REx D1 cells, calcium flux, agonist mode; activation, % at 2 µM; 1% of 360,000 active; further: 0% is about no effect
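Agonism was scored from calcium flux recorded over 180 s (1 read/s) after pintool compound addition, following a 10-cycle baseline. Cells were inducible force-coupled HEK293 TREx D1, plated overnight at 30 C and loaded with no-wash calcium dye.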
TRHR PAM = allosterically enhances the human TRH receptor; P34981; TRHR cells, fluo-8 calcium fluorescence, EC20 TRH enhancement; enhancement, % at 2 µM; 0.66% of 360,000 active; in the data active means enhancement above about 30%; further: 0% is about no effect
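Enhancer read-out: after compound pinning and an initial kinetic agonist-mode read, an EC20 of TRH (10 nM final) was injected and fluo-8 calcium signal (Ex 480/Em 530) followed at 1 s/cycle for 100 cycles in TRHR-expressing cells.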
An asterisk follows results filed as active; / = not tested or not shown. Unless noted, no stated cut-off is given here; in the data, active means activation above about 30%; inactive means the rest.

SMILES	D1 antagonist	TRHR ag	D1 PAM	D1 agonist	TRHR PAM
O=C(CSc1nnc(-c2ccncc2)n1-c1ccccc1)NCC1CCCO1 (stereo unspecified)	-51*	0	-8	3	-6
O=C(Nc1ccc2snnc2c1)Nc1cccc2ccccc12	-29	2	-7	19	-1
O=S1(=O)CC/C(=N/Nc2ccc(C(F)(F)F)cn2)c2cc(F)ccc21	-52*	1	11	0	17
CCc1noc2nc(C)n(CC(=O)O)c(=O)c12	2	0	0	2	-1
O=C(O)CCC(=O)N1CCN(c2nc3ccccc3s2)CC1	-69*	0	2	0	-1
Cc1ccc(NS(=O)(=O)c2cc(C(=O)NCc3ccccn3)ccc2Cl)cc1C	-31*	-1	-5	1	-3
CCOc1ccccc1CNC(=O)c1cc2oc3ccccc3c2n1CC	-43*	1	-6	1	-4
COc1cccc(C(=O)N/N=C(/c2ccccc2)c2ccccn2)c1	-62*	0	-2	4	-8
COc1ccccc1C(=O)Nc1ccnn1C1CCN(C(C)CSC)CC1 (stereo unspecified)	-40*	1	-6	1	-3
CC1CCN(S(=O)(=O)c2cccc(C(=O)N3CCN(c4ccc(F)cc4)CC3)c2)CC1	-39*	-1	-3	4	10
CC(C)(CC(=O)O)CC(=O)Nc1ccc(Cl)c(Cl)c1	-58*	1	-3	1	2
CCOc1nc(C)ccc1-c1noc(-c2ccco2)n1	32	-1	-5	3	-2
CCOC(=O)c1sc2cccc(F)c2c1S(=O)(=O)Nc1ccccc1F	4	1	-5	3	2
Cc1ccc(C)c(NC(=O)C2CCN(c3nn4c(=O)cc(C)nc4s3)CC2)c1	-10	0	-3	-1	-1
CC(=O)c1c(C)[nH]c(C(=O)Nc2cccc3ccccc23)c1C	-33*	0	-10	10	-4
COc1ccc(C2=NN(C(N)=S)C(c3ccccc3)C2)cc1 (stereo unspecified)	-30*	-1	1	5	0
COc1ccc(C(CNC(=O)c2ccc(-c3cccc(C(F)(F)F)c3)o2)N2CCOCC2)cc1 (stereo unspecified)	30	9	7	34*	3
CCN(CC)CCn1c2c(c(SCC(=O)Nc3cccc(C(F)(F)F)c3)nc1=O)CCC2	/	0	-2	48*	0
COc1ccccc1CCNC(=O)CCc1c(C)c2cc3c(C)coc3c(C)c2oc1=O	7	-1	-2	1	-4
CCN1CCN(C(=O)NC2CC(=O)N(c3ccc(OC)cc3)C2)CC1 (stereo unspecified)	-4	0	14	6	10
CCN(C(=O)COC(=O)/C=C/c1cccc([N+](=O)[O-])c1)c1ccccc1	-10	0	-1	2	3
Cc1ccc(S(=O)(=O)c2cc3ccccc3oc2=O)cc1	-4	-2	-7	2	-9
Cc1cccc(-c2nc3ccccc3n2Cc2ccccc2)c1	-49*	-1	0	53*	-5
C=CCNC(=O)/C(=C/c1cn(-c2ccccc2)nc1-c1cccc([N+](=O)[O-])c1)NC(=O)c1ccccc1	-19	0	-1	3	4
CC(C)(C)C1CCC(OCC(O)CN2CCN(c3ccccn3)CC2)CC1 (stereo unspecified)	-3	0	-2	5	-3
CC(C)(C)OC(=O)N1CCC(c2c(C(=O)NCc3cccc(Cl)c3)cnn2-c2ccc(F)cc2)CC1	-43*	2	-9	2	2
Cn1nc(C(=O)N2CCN(c3ccccc3F)CC2)c2c1-c1ccccc1SC2	-35*	0	-3	4	-22
COc1cc2c(cc1OC)[C@H](Cc1ccc(O)cc1)NCC2	-20	0	-8	1	7
Cn1ccc2cc(S(=O)(=O)N3CCCC(C(=O)NCc4ccccc4)C3)ccc21 (stereo unspecified)	-18	0	0	1	2
Cc1cccc(C(=O)NCCc2ccc(S(N)(=O)=O)cc2)c1[N+](=O)[O-]	7	0	0	0	8

Screening results as filed in PubChem.
